Source: PubChem (several laboratories)
EBNA-1 inh: blocks EBNA-1 binding to DNA. EBNA-1 DNA binding, fluorescence polarization. AID 1950. inhibition, % at 14.8 µM. hit rate 0.34% among 300,000; in the data active means inhibition above about 28%
ZTA DNA inh: counter-screen for EBNA-1 inhibitors: inhibitors of Epstein-Barr virus ZTA; AID 2234; inhibition, % at 11 µM; ZTA-DNA binding, fluorescence polarization; P03206; hit rate 0.15% among 320,000; in the data active means inhibition above about 33%
Target sequence (P03206 whole entry, looked up): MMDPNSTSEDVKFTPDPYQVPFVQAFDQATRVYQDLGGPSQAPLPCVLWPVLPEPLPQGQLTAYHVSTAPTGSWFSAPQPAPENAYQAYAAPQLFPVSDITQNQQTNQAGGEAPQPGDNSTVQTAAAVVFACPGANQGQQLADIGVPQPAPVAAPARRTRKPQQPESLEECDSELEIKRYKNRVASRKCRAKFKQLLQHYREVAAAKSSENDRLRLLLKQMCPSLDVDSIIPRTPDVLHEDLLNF
aDG glyco act: alpha-DG glycosylation activation; AID 624168; hit rate 0.22% among 360,000; Pro5-aDG cells, alpha-DG glycosylation AlphaScreen (IIH6); 0% Pro5, 100% B10-LARGE cell signal; activation, % at 10 µM;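 active means activation of at least 8% versus controls, or a plate z-score of at least 8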;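 further: Pro5 are CHO cells carrying HIG-tagged alpha-DG that lacks glycosylation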
PG9 Ab binder: small molecules binding HIV-1 gp120 antibody PG9; hit rate 0.43% among 360,000; inhibition, % at 6.7 µM; TR-FRET gp120-PG9 antibody binding; AID 624416; in the data active means inhibition above about 8.5%
Rev-erbA mod: modulates human Rev-erb alpha binding to DNA. Rev-erbα–FITC-DNA binding, fluorescence polarization, 90 min. activity, % at 10 µM. hit rate 0.79% among 370,000;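 active means activity above about 14%, limit read from the data; passing the limit was not always enough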;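 further: 0% = DMSO wells with 35 nM protein and 100% = DMSO wells with 750 nM protein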
NCF1 inh: blocks human p47phox regulatory protein of NADPH oxidases; P14598; p47phox/p22phox peptide binding, fluorescence polarization, 2 h; inhibition, % at 24.7 µM; hit rate 0.53% among 220,000; AID 1274;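 active means inhibition above about 30%, limit read from the data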;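 further: 0% = p47phox with labelled peptide and 100% = labelled peptide alone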
Target sequence (P14598 whole entry, looked up): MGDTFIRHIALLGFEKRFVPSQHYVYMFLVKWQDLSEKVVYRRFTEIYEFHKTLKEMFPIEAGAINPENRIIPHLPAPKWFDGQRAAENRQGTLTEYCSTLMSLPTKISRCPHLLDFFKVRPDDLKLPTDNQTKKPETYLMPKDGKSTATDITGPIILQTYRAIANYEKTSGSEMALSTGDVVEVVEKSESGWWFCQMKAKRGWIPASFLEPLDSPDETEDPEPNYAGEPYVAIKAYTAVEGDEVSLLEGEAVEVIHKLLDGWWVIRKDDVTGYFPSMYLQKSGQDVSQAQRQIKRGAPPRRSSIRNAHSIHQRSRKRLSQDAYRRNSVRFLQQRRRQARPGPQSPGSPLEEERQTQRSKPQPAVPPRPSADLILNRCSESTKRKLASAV
Rev-erbA confirm: Rev-erb alpha (human) modulation, hit confirmation | shares compounds with Rev-erbA mod | Rev-erb alpha FITC-DNA binding, fluorescence polarization, 90 min | activation, % at 25 µM | hit rate 61% among 3,000 | AID 1259319;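 active means activation at or above a set limit, or at least 3 SD above the negative control mean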;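 further: 0% = 35 nM protein with DMSO and 100% = 750 nM protein high control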
RORg counter: counter-screen for Rev-erb alpha modulators: RORgamma DNA binding; shares compounds with Rev-erbA mod; purified RORgamma protein-FITC-DNA binding, fluorescence polarization; IC50, µM; hit rate 8% among 910;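 active means Compounds whose fitted half-maximal concentration for disrupting protein-DNA binding is below 10 micromolar; the record names Rev-erb in its text, so the target is in doubt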
* marks the source's active call; other numbers are inactive results; i = inactive; nt = no result given. An excerpt weighted towards active compounds, which were near 1.9% of everything screened.

SMILES | EBNA-1 inh | ZTA DNA inh | aDG glyco act | PG9 Ab binder | Rev-erbA mod | NCF1 inh | Rev-erbA confirm | others
Cc1ccc(-n2nccc2-c2nn(-c3cccc(C(F)(F)F)c3)c(=O)n(C)c2=O)cc1 | 3.7 | 2.2 | -0.6 | -0.6 | 33.1* | -2.3 | 9.7
COc1ccccc1-c1ccc2c(c1)C(C)(Cc1ccccc1C#N)C(=O)N2 (stereo not given) | nt | nt | 0.0 | 0.2 | 47.8* | nt | 41.6* | RORg counter=>40
Cc1c(C(=O)Nc2ccc(F)cc2)cn2c(nc3ccccc32)c1C#N | 15.1 | 17.0 | 0.2 | 1.4 | 0.2 | -14.1 | nt
CCn1cc(C(=O)NCCc2ccccc2C)c(=O)c2ccc(C)nc21 | nt | nt | 0.1 | -1.6 | 43.6* | nt | 51.9* | RORg counter=3.77*
CCOc1ccc2cc(C#N)c(SCC(=O)N3CCC(C)CC3)nc2c1 | -1.1 | -1.1 | -0.1 | -1.2 | 69.8* | -65.7 | 34.0*
COC(=O)[C@]12C[C@H](CC(=O)N3CCSCC3)C(=O)N(Cc3cccc4ccccc34)C1=C[C@H](C1CCCC1)O[C@@H]2C | nt | nt | nt | nt | 0.9 | nt | nt
CCOC1(OCC)N=C(N)C2(C#N)C(c3cccc(OC)c3OC)C12C#N (stereo not given) | 2.9 | -1.8 | 0.0 | 2.1 | -1.2 | -3.9 | nt
Cc1cc(C)c(C#N)c(SCCS(=O)(=O)c2ccc(C(C)(C)C)cc2)n1 | 4.3 | 0.8 | 1.0 | -1.5 | 23.9* | -7.0 | 11.9
Cc1ccc(NC(=S)NNC(=O)CSc2nnc(-c3ccc(C)cc3)n2C2CCCCC2)cc1 | nt | nt | nt | nt | -0.2 | nt | nt
COC(=O)c1cc(-c2cccs2)c(=O)n2c1CCC2 | nt | nt | nt | nt | -0.3 | nt | nt
Nn1c(SCC(=O)Nc2nccs2)nnc1-c1cc(-c2ccc(Cl)cc2)n[nH]1 | nt | nt | nt | nt | 4.2 | nt | nt
COc1ccc(-c2nc3c(c(=O)c4ccccc4n3C)c(=O)n2Cc2ccccc2)cc1 | 2.6 | -7.3 | -0.2 | 0.7 | 48.4* | 0.7 | 50.1* | RORg counter=>40
CSc1nc2cc(C)nn2c(-c2ccccc2)c1C#N | -10.0 | -21.3 | -0.1 | -0.7 | 25.9* | 5.5 | 10.1
CN(C)c1ccc(P(=O)(Nc2cccc(C(F)(F)F)c2)N2CCOCC2)c(NC(=O)c2cccs2)c1 (stereo not given) | -0.7 | 12.3 | 1.3 | 0.9 | 32.5* | -20.4 | 2.5
O=C(CSc1nnc(-c2cccs2)n1Cc1ccco1)Nc1ccc(OCc2ccccc2)cc1 | nt | nt | nt | nt | 2.7 | nt | nt
Cc1sc2ncnc(SCC(=O)NC(C)(C)C)c2c1C | 4.1 | 10.8 | 0.2 | 0.8 | 0.9 | -13.4 | nt
COc1cccc(-c2nnc3n2N=C(c2ccc(Cl)cc2)CS3)c1 | nt | nt | nt | nt | -3.5 | nt | nt
Cc1cccc(NC(=O)NNC(=O)c2ccc3ccccc3c2)c1 | nt | nt | 0.0 | 0.8 | -6.5 | nt | nt
CCCCOC(=O)CSc1nc(N)c(C#N)c(-c2ccc(OCC)cc2)c1C#N | 8.1 | 2.8 | -0.2 | 0.2 | 49.1* | -3.5 | 35.5* | RORg counter=>40
C#CCCCN([C@@H](CC(C)C)C(=O)OC)S(=O)(=O)c1ccc(F)cc1Br | nt | nt | nt | nt | 3.3 | nt | nt
C=CCNC(=O)N1CCC(c2nc3ccc(Cl)cc3[nH]2)CC1 | nt | nt | nt | nt | -1.9 | nt | nt
CSc1nc(N)c(C#N)c(-c2ccc(Cl)cc2)c1C#N | -0.7 | -15.4 | -0.3 | 1.7 | 60.2* | -21.1 | 44.7* | RORg counter=>40
COc1cc(OC)cc(-c2c(C#Cc3ccsc3)c3cc(-c4ccc5c(c4)OCO5)ccc3n2C)c1 | nt | nt | -0.3 | -6.2 | 26.1* | nt | 26.3*
Cn1c2ccccc2c(=O)c2c(=O)n(-c3ccc(F)cc3)c(-c3cccs3)nc21 | -4.7 | 1.8 | 0.3 | 1.7 | 2.0 | -1.2 | nt
CC(=O)O[C@]1(C(C)=O)CCC2C3C=C(Cl)C4=CC(=O)[C@@H]5C[C@@H]5[C@]4(C)C3CC[C@@]21C (stereo not given in full) | nt | nt | nt | nt | -8.2 | nt | nt
SMILES | EBNA-1 inh | ZTA DNA inh | aDG glyco act | PG9 Ab binder | Rev-erbA mod | NCF1 inh | Rev-erbA confirm | others
Oc1[nH]c2ccccc2c1N=NC(=S)N1CCOCC1 | 8.5 | 18.1 | 0.1 | nt | nt | -9.0 | nt
Cc1ccc(Cn2ncc(Cl)c(Cl)c2=O)cc1 | -3.9 | 1.8 | -0.1 | -1.7 | -8.4 | 3.2 | nt
O=C(Nc1c(Cl)cccc1Cl)c1ccc(-c2ccccc2)cc1 | 5.1 | -4.7 | 0.2 | -4.7 | -1.4 | -5.7 | nt
COc1ccc(NC(=O)CSc2cccc3cccnc23)c(OC)c1 | 2.1 | -8.3 | -0.1 | -2.9 | 1.0 | 2.7 | nt
CCc1ccc(OCC(=O)NNC(=O)CSc2ncnc3sc(C)c(C)c23)cc1 | 5.2 | 4.4 | -0.3 | -0.9 | 26.2* | -14.7 | 13.3
COc1ccc(C(=O)Nc2nc(-c3ccccc3)c(C(C)=O)s2)c(OC)c1 | 5.3 | 11.5 | -0.4 | 1.7 | 24.8* | 3.9 | 14.9
COc1ccc(/C=C2\Oc3cc(OC(=O)N4CCOCC4)ccc3C2=O)c(OC)c1 | -1.5 | 15.5 | 0.3 | -1.7 | 22.1* | -3.3 | 8.7
Cc1cccc(Cn2cc(COC(=O)NCC(C)C)nn2)c1 | nt | nt | nt | nt | -2.6 | nt | nt
O=C(c1cc(-c2ccccc2Cl)nc2ccc(Br)cc12)N1CCN(c2ccccn2)CC1 | -8.5 | -0.3 | -0.3 | 3.7 | 18.6* | nt | 8.6
O=c1sc(N2CCN(c3ccccc3F)CC2)nc2ccsc12 | -0.9 | 5.8 | -0.3 | -2.3 | 24.0* | -28.1 | 13.8*
Cn1c(=S)c2[nH]c(SCCN)nc2n(C)c1=O | nt | nt | 0.7 | -3.4 | -6.8 | nt | nt
C[C@@H](NC(=O)c1ncn2c1c(=O)[nH]c1cccnc12)c1ccccc1 | nt | nt | 0.0 | 0.1 | 0.1 | nt | nt
O=C(CCc1c[nH]c2ccccc12)NCCc1ccccc1 | 5.8 | 3.6 | 0.0 | -0.7 | 7.7 | nt | nt
CCSc1nc(-c2ccc(OC)cc2)cc(-c2ccccc2)c1C#N | -2.3 | 13.8 | 0.3 | 0.9 | 20.8 | -7.0 | nt
Cc1ccc(-c2nc(NC(=O)CSc3cc(C)c4ccccc4n3)ns2)cc1 | 4.8 | -13.9 | 0.3 | -0.2 | 498.7* | 51.5* | 61.4* | RORg counter=>40
COc1ccc(-c2c(C#Cc3ccsc3)c3cc(-c4ccc5c(c4)OCO5)ccc3n2C)cc1 | nt | 10.9 | -0.5 | 0.3 | 20.8* | nt | 30.1*
CCn1c2ccccc2c2cc(NC(=O)COC(=O)c3cc(F)cc(F)c3)ccc21 | nt | nt | nt | nt | 2.7 | nt | nt
Cc1ccc(C(=O)CSc2ncnc3sc4c(c23)CCCC4)cc1 | 7.7 | 1.3 | 0.2 | -1.3 | 34.3* | -2.5 | 18.4*
CCN(CC)c1ccc(S(=O)(=O)N2CCCCC2)cc1NC(=O)C1CSC2(C)CCC(=O)N12 (stereo not given) | nt | -15.9 | -0.1 | 0.7 | 22.8* | nt | 21.7*
Cc1nc(SCC(=O)Nc2ccc3c(c2)OCO3)c(C#N)c2c1CCCC2 | 3.0 | 5.7 | 4.2 | -1.6 | -2.1 | -9.2 | nt
